# Measurements from PubChem BioAssay (NCATS).
# Results filed as inconclusive are left out. The source made the active and inactive calls. Calls come from the whole dose curve; as a rule, active = well fitted inhibition curve with a large enough effect; inconclusive = small, poorly fitted or top-dose-only effect, or effect the other way; inactive = flat fitted curve, though single readings scatter.
# Biological target: ATP-dependent 6-phosphofructokinase (Trypanosoma brucei brucei) (UniProt O15648)
# Sequence (O15648 whole entry, looked up): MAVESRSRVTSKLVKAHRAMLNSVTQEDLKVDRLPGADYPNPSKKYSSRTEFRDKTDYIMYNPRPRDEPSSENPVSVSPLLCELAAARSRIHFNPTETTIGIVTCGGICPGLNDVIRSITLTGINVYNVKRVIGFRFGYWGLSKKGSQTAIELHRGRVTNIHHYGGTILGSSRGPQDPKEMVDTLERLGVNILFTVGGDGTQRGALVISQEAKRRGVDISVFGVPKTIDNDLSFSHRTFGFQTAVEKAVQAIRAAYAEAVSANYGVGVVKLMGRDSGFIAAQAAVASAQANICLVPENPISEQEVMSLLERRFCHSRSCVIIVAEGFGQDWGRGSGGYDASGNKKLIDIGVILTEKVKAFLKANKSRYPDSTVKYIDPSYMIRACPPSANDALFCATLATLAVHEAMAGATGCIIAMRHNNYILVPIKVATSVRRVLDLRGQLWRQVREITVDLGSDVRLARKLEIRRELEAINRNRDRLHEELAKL
# Test: qHTS Assay to Find Inhibitors of T. brucei phosphofructokinase: hit validation (AID 492961);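 note: luminescence reports ADP formed as PFK phosphorylates fructose-6-phosphate with ATP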
# Details: T. brucei PFK, ADP-Glo luminescence; series mostly up to 51.4 µM; activity change, negative = inhibition: at the top concentration
# Summary of the method: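 Inhibition of parasite PFK is measured as reduced ADP formation, quantified via luciferase after ATP depletion. Assay used 0.1 mM ATP, 0.5 mM F6P, 1.25 nM enzyme, 45 min incubation.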
# % is set by controls: 0 for no effect and ±100 for the full control effect.
row,SMILES,"activity change, negative = inhibition"
1,CC12CCC(C[N+](C)(CCC[N+](C)(C)C)C1)C2(C)C (stereo unspecified),0% (inactive)
2,CN[C@@H]1[C@H](O[C@H]2[C@H](O[C@H]3[C@H](O)[C@@H](O)[C@H](N=C(N)N)[C@@H](O)[C@@H]3N=C(N)N)O[C@@H](C)[C@]2(O)C=O)O[C@@H](CO)[C@H](O)[C@H]1O,3.26% (inactive)
3,O=C1N=C2SCCN2C(=O)C1Cc1ccc(Cl)cc1 (stereo unspecified),3.16% (inactive)
4,CN(Cc1ccccc1)Cc1ccccc1,-1.16% (inactive)
5,CN1C(=O)C[C@@H](C(=O)N[C@@H](Cc2cnc[nH]2)C(=O)N2CCC[C@H]2C(N)=O)NC1=O,-6.42% (inactive)
6,COC1=C(OC)C(=O)C(C/C=C(\C)CC/C=C(\C)CC/C=C(\C)CC/C=C(\C)CC/C=C(\C)CC/C=C(\C)CC/C=C(\C)CC/C=C(\C)CC/C=C(\C)CCC=C(C)C)=C(C)C1=O,-0.31% (inactive)
7,CCOC(=O)[C@@H](N)CS,15.1% (inactive)
8,OC1OC[C@@H](O)[C@H](O)[C@@H]1O (stereo partly specified),-1.73% (inactive)
9,O=C(OCc1ccccc1)c1ccc(O)cc1,0.719% (inactive)
10,OCC(O)CO,-3.81% (inactive)
11,COC(=O)C(CN)c1c[nH]c2ccc(OC)cc12 (stereo unspecified),0% (inactive)
12,CN(C)CCCSc1ccccc1NC(=O)/C=C/c1ccccc1,-2.13% (inactive)
13,O=C1NCCN1c1ncc([N+](=O)[O-])s1,3.39% [at 24.3 µM] (inactive)
14,Cc1cccc(C)c1NC(=O)NC1=CCCN1C,-3.07% (inactive)
15,O=C1CCC(=O)N1CO,1.05% (inactive)
16,NC(=S)NS(=O)(=O)c1ccc(N)cc1,11.1% (inactive)
17,CSCCC(N)C(=O)O (stereo unspecified),-4.76% (inactive)
18,CC(=O)[C@H]1CC[C@H]2[C@@H]3C=CC4=CC(=O)CC[C@@]4(C)[C@H]3CC[C@]12C,12.5% [at 24.3 µM] (inactive)

row,SMILES,"activity change, negative = inhibition"
1,O=[n+]1ccn([O-])c2ccccc21,-7.81% (inactive)
2,CC(=O)N[C@@H]1C(O[C@H]2O[C@H](C(=O)O)C(O)[C@H](O)[C@H]2O)[C@H](O)[C@@H](CO)O[C@H]1O[C@@H]1C(C(=O)O)O[C@@H](O[C@H]2[C@H](O)[C@@H](CO)OC(O)[C@@H]2NC(C)=O)[C@H](O)[C@H]1O (stereo partly specified),18.1% (inactive)
3,OC[C@H]1O[C@@H]2O[C@H]3[C@H](O)[C@@H](O)[C@@H](O[C@H]4[C@H](O)[C@@H](O)[C@@H](O[C@H]5[C@H](O)[C@@H](O)[C@@H](O[C@H]6[C@H](O)[C@@H](O)[C@@H](O[C@H]7[C@H](O)[C@@H](O)[C@@H](O[C@H]1[C@H](O)[C@H]2O)O[C@@H]7CO)O[C@@H]6CO)O[C@@H]5CO)O[C@@H]4CO)O[C@@H]3CO,-4.5% (inactive)
4,CC(=O)NCCCS(=O)(=O)O,1.78% (inactive)
5,CNC(=O)C[C@@H](N)C(=O)N[C@@H](C(=O)N[C@@H]1C(=O)N2[C@@H]1SC(C)(C)[C@@H]2C(=O)O)c1ccc(O)cc1,3.96% (inactive)
6,C[C@H](N)C(=O)N[C@@H](C)P(=O)(O)O,-0.703% (inactive)
7,C[C@H](O)CN(C)C,-1.72% (inactive)
8,O=P(O)(O)OC[C@H](O)CO,12.2% (inactive)
9,Cc1nc(NS(=O)(=O)c2ccc(N)cc2)nc(C)c1Br,-1.41% (inactive)
10,NCC[C@H](O)C(=O)N[C@@H]1C[C@H](N)[C@@H](O[C@H]2O[C@H](CN)CC[C@H]2N)[C@H](O)[C@H]1O[C@H]1O[C@H](CO)[C@@H](O)[C@H](N)[C@H]1O,7.52% (inactive)
11,CCN(CC)CCOc1ccccc1OC,-4.07% (inactive)
12,CC(C)CCCCCCc1ccc(O)cc1,0% (inactive)
13,C=C(C)C1CC=C(C)CC1 (stereo unspecified),1.64% (inactive)
14,CSc1nc2cc(Oc3cccc(Cl)c3Cl)c(Cl)cc2[nH]1,-2.92% (inactive)
15,O=C(O)CCC(=O)c1ccc(-c2ccccc2)cc1,5.97% [at 24.3 µM] (inactive)
16,CN(C)C(=O)CCSC(SCCC(=O)O)c1cccc(/C=C/c2ccc3ccc(Cl)cc3n2)c1 (stereo unspecified),7.34% (inactive)
17,CN1CCC(OC(=O)C(Oc2ccc(Cl)cc2)Oc2ccc(Cl)cc2)CC1,6.05% (inactive)
18,FC(F)OC(Cl)C(F)(F)F (stereo unspecified),0% (inactive)
